Reference: PubChem BioAssay AID1159580 (chemical genetic matrix, 2015)
About 2,000 (36%) of roughly 5,500 compounds were called active. Another 18% or so got no clear call; they are omitted. Rule as the data show it: active = normalized growth mostly below about 0.91 (no sharp cut-off); inconclusive = no clear call, values can overlap the other calls; inactive = mostly above about 0.92. Some of the results follow.

Experiment: chemical genetic growth profiling, strain panel (AID 1159580);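 also: tested at 20 µM; growth read once vehicle control cultures reached saturation at 30 °C; 1 = growth at the plate median or of vehicle wells; lower values mean less growth of the strain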
Settings: growth OD

Measured: normalized growth

CC(C)=CCC1=C(O)c2ccccc2C(=O)C1=O
active: S. cerevisiae deletion strains, locus YKL068W, active compounds read low 0.887 | S. cerevisiae deletion strains, locus YKL085W, strain MDH1 (second series), active compounds read low 0.884 | S. cerevisiae deletion strains, locus YKL085W, strain MDH1, active compounds read low 0.884 | S. cerevisiae deletion strains, locus YKL160W, strain elf1, active compounds read low 0.741 | S. cerevisiae deletion strains, locus YKR001C, strain vps1, active compounds read low 0.788 | S. cerevisiae deletion strains, locus YKR026C, strain gcn3, active compounds read low 0.775 | S. cerevisiae deletion strains, locus YKR091W, strain srl3, active compounds read low 0.809 | S. cerevisiae deletion strains, locus YLL001W, strain dnm1, active compounds read low 0.598 | S. cerevisiae deletion strains, locus YLL026W, active compounds read low 0.808 | S. cerevisiae deletion strains, locus YLL041C, strain sdh2, active compounds read low 0.815 | S. cerevisiae deletion strains, locus YLR027C, strain aat2, active compounds read low 0.823 | S. cerevisiae deletion strains, locus YLR221C, strain rsa3, active compounds read low 0.819 | S. cerevisiae deletion strains, locus YLR258W, strain gsy2, active compounds read low 0.797 | S. cerevisiae deletion strains, locus YLR262C, strain YPT6 (second series), active compounds read low 0.334 | S. cerevisiae deletion strains, locus YLR268W, strain sec22, active compounds read low 0.879 | S. cerevisiae deletion strains, locus YLR320W, strain mms22, active compounds read low 0.741 | S. cerevisiae deletion strains, locus YLR342W, strain FKS1, active compounds read low 0.727 | S. cerevisiae deletion strains, locus YLR357W, strain rsc2, active compounds read low 0.837 | S. cerevisiae deletion strains, locus YLR370C, strain arc18, active compounds read low 0.806 | S. cerevisiae deletion strains, locus YLR384C, strain iki3, active compounds read low 0.818 | S. cerevisiae deletion strains, locus YML120C, strain ndi1, active compounds read low 0.759 | S. cerevisiae deletion strains, locus YMR058W, strain fet3, active compounds read low 0.651 | S. cerevisiae deletion strains, locus YMR125W, strain sto1, active compounds read low 0.884 | S. cerevisiae deletion strains, locus YMR129W, active compounds read low 0.773 | S. cerevisiae deletion strains, locus YMR205C, strain PFK2, active compounds read low 0.837 | S. cerevisiae deletion strains, locus YMR223W, strain ubp8, active compounds read low 0.864 | S. cerevisiae deletion strains, locus YMR231W, strain pep5, active compounds read low 0.791 | S. cerevisiae deletion strains, locus YNL071W, strain lat1, active compounds read low 0.837 | S. cerevisiae deletion strains, locus YNL209W, strain ssb2, active compounds read low 0.715 | S. cerevisiae deletion strains, locus YNL250W, strain rad50, active compounds read low 0.897 | S. cerevisiae deletion strains, locus YNL271C, strain bni1, active compounds read low 0.892 | S. cerevisiae deletion strains, locus YNL307C, strain MCK1, active compounds read low 0.904 | S. cerevisiae deletion strains, locus YNL322C, strain KRE1 (second series), active compounds read low 0.791 | S. cerevisiae deletion strains, locus YNR049C, strain mso1, active compounds read low 0.772 | S. cerevisiae deletion strains, locus YOL006C, strain TOP1, active compounds read low 0.29 | S. cerevisiae deletion strains, locus YOR001W, strain rrp6, active compounds read low 0.864 | S. cerevisiae deletion strains, locus YOR070C, strain gyp1, active compounds read low 0.821 | S. cerevisiae deletion strains, locus YOR080W, strain dia2, active compounds read low 0.789 | S. cerevisiae deletion strains, locus YOR083W, strain WHI5, active compounds read low 0.772 | S. cerevisiae deletion strains, locus YOR106W, strain vam3, active compounds read low 0.595 | S. cerevisiae deletion strains, locus YOR144C, strain elg1, active compounds read low 0.933 | S. cerevisiae deletion strains, locus YOR265W, strain rbl2, active compounds read low 0.822 | S. cerevisiae deletion strains, locus YOR270C, strain vph1, active compounds read low 0.294 | S. cerevisiae deletion strains, locus YOR290C, strain snf2, active compounds read low 0.778 | S. cerevisiae deletion strains, locus YPL051W, strain arl3, active compounds read low 0.657 | S. cerevisiae deletion strains, locus YPL078C, strain atp4, active compounds read low 0.678 | S. cerevisiae deletion strains, locus YPL106C, strain sse1, active compounds read low 0.816 | S. cerevisiae deletion strains, locus YPL240C, strain hsp82, active compounds read low 0.825 | S. cerevisiae deletion strains, locus YPL241C, strain CIN2, active compounds read low 0.925 | S. cerevisiae deletion strains, locus YPR141C, strain kar3, active compounds read low 0.839
inactive: S. cerevisiae deletion strains, locus YJR075W, strain HOC1, active compounds read low 1.03 | S. cerevisiae deletion strains, locus YKL009W, strain mrt4, active compounds read low 0.945 | S. cerevisiae deletion strains, locus YKL190W, strain CNB1, active compounds read low 0.951 | S. cerevisiae deletion strains, locus YLR039C, strain RIC1, active compounds read low 0.705 | S. cerevisiae deletion strains, locus YLR058C, strain SHM2, active compounds read low 0.954 | S. cerevisiae deletion strains, locus YLR102C, strain apc9, active compounds read low 0.963 | S. cerevisiae deletion strains, locus YLR113W, strain HOG1, active compounds read low 0.965 | S. cerevisiae deletion strains, locus YLR262C, strain YPT6, active compounds read low 0.733 | S. cerevisiae deletion strains, locus YLR330W, strain CHS5, active compounds read low 0.948 | S. cerevisiae deletion strains, locus YLR342W, strain FKS1 (second series), active compounds read low 0.844 | S. cerevisiae deletion strains, locus YLR371W, strain rom2, active compounds read low 0.939 | S. cerevisiae deletion strains, locus YLR418C, strain cdc73, active compounds read low 1.03 | S. cerevisiae deletion strains, locus YML016C, strain PPZ1, active compounds read low 0.958 | S. cerevisiae deletion strains, locus YML032C, strain rad52, active compounds read low 0.906 | S. cerevisiae deletion strains, locus YML124C, strain tub3, active compounds read low 0.935 | S. cerevisiae deletion strains, locus YMR078C, strain ctf18, active compounds read low 0.921 | S. cerevisiae deletion strains, locus YMR263W, strain SAP30, active compounds read low 1.01 | S. cerevisiae deletion strains, locus YMR307W, strain GAS1, active compounds read low 0.721 | S. cerevisiae deletion strains, locus YNL067W, strain RPL9B, active compounds read low 0.989 | S. cerevisiae deletion strains, locus YNL128W, strain TEP1, active compounds read low 0.945 | S. cerevisiae deletion strains, locus YNL153C, strain GIM3, active compounds read low 0.965 | S. cerevisiae deletion strains, locus YNL183C, strain NPR1, active compounds read low 0.914 | S. cerevisiae deletion strains, locus YNL233W, strain BNI4, active compounds read low 0.964 | S. cerevisiae deletion strains, locus YNL248C, strain rpa49, active compounds read low 0.974 | S. cerevisiae deletion strains, locus YNL298W, strain CLA4, active compounds read low 0.914 | S. cerevisiae deletion strains, locus YNL322C, strain KRE1, active compounds read low 0.934 | S. cerevisiae deletion strains, locus YNR052C, strain pop2, active compounds read low 0.918 | S. cerevisiae deletion strains, locus YOL012C, strain htz1 1.37 | S. cerevisiae deletion strains, locus YOL147C, strain pex11, active compounds read low 0.953 | S. cerevisiae deletion strains, locus YOR061W, strain CKA2, active compounds read low 0.953 | S. cerevisiae deletion strains, locus YOR069W, strain VPS5, active compounds read low 0.934 | S. cerevisiae deletion strains, locus YOR136W, strain idh2, active compounds read low 0.928 | S. cerevisiae deletion strains, locus YOR184W, strain ser1, active compounds read low 0.894 | S. cerevisiae deletion strains, locus YOR231W, strain MKK1, active compounds read low 0.966 | S. cerevisiae deletion strains, locus YOR316C, strain cot1, active compounds read low 0.968 | S. cerevisiae deletion strains, locus YPL055C, strain LGE1, active compounds read low 1.05 | S. cerevisiae deletion strains, locus YPL256C, strain CLN2, active compounds read low 1.02 | S. cerevisiae deletion strains, locus YPR119W, strain clb2, active compounds read low 0.967 | S. cerevisiae deletion strains, locus YPR163C, strain tif3, active compounds read low 0.957 | S. cerevisiae deletion strains, locus YPR167C, strain met16, active compounds read low 0.937 | S. cerevisiae deletion strains, strain wtn01, active compounds read low 0.951 | S. cerevisiae strains, strain wild type, active compounds read low 0.934
